Assay outcomes from PubChem BioAssay.
MARV entry inh = qHTS for inhibitors of binding or entry into cells for Marburg Virus | 300,000 tested, 1.8% active | Marburg virus pseudotyped entry inhibition, cell reporter | Potency, µM (top dose mostly 37.8 µM), inactives show at the top dose activity change, negative = inhibition, hits mostly inhibitors; calls by dose curve; tested in HEK293 cells; further: potency means the concentration at half of the fitted maximal effect
VACV Venus inh = qHTS for Stage-Specific Inhibitors of Vaccinia Orthopoxvirus: Venus Reporter Primary qHTS; AID 720580, 2013; Vaccinia virus Venus reporter expression, fluorescence; Potency, µM (doses to about 36.5 µM), inactives show at the highest dose activity change, negative = inhibition, actives largely listed as inhibitors; 330,000 tested, 0.46% active; calls by dose curve; tested in A549 cells; further: potency means the concentration at half of the fitted maximal effect; nearly all actives have a fitted effect of over 30% in size
HCMV antiviral = qHTS Assay for inhibitors of the human cytomegalovirus (HCMV); HFF cells, HCMV-luciferase reporter, 72 h; active compounds read low; activity change, negative = inhibition, % at 57.5 µM; 410,000 tested, 4.5% active; AID 1259415, 2018; in the data active means activity change below about -60%; inconclusive means no clear call, values can overlap the other calls; inactive means above about -39%
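Steps: HFFs plated, 16 h 37C; compounds added; HCMV-luciferase added to MOI 1 PFU/cell; 72 h 37C; OneGlo reagent, 5 min room temperature; luminescence read, normalized to controls.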
LASV entry inh = qHTS for Inhibitors of binding or entry into cells for Lassa Virus; AID 540256, 2011; Lassa virus pseudotype entry inhibition, cell reporter; Potency, µM (highest dose often 37.9 µM), inactives show at the top dose activity change, negative = inhibition, usual class: inhibitors; 300,000 tested, 1.2% active; calls by dose curve; tested in HEK293 cells; further: potency means the concentration at half of the fitted maximal effect; nearly all actives have a fitted effect of over 50% in size
FMDV antiviral = High Throughput Screening for Foot and Mouth Disease Virus Antivirals | 410,000 tested, 1.2% active | FMDV antiviral cell-based qHTS | Potency, µM (highest dose often 57.9 µM), without a hit: at the top dose activity change, negative = inhibition, usual class: inhibitors; calls by dose curve; tested in HEK293T cells; further: read-out not given here; potency means the concentration at half of the fitted maximal effect; nearly all actives have a fitted effect of over 45% in size
Vaccinia mCherry = qHTS for Stage-Specific Inhibitors of Vaccinia Orthopoxvirus: mCherry Reporter Primary qHTS; Potency, µM (titrated, usually from 36.5 µM), for the others: at the highest dose activity change, negative = inhibition, hits mostly inhibitors; 310,000 tested, 0.63% active; Vaccinia virus mCherry reporter infection, fluorescence; calls by dose curve; tested in A549 cells; further: potency means the concentration at half of the fitted maximal effect; nearly all actives have a fitted effect of over 35% in size
An asterisk follows results filed as active; i = inactive; ? = inconclusive; nt = no result given; [ ] = another dose, or the depositor's remark. This is a sample that favours compounds with a hit; in the whole collection about 6.5% have one here. On the % scale 0 is the no-effect control and ±100 the full control effect.

SMILES	MARV entry inh	VACV Venus inh	HCMV antiviral	LASV entry inh	FMDV antiviral	Vaccinia mCherry
COc1ccc(CN2CCOc3c(cc(-c4ccc(OC)nn4)cc3OC)C2)c(O)c1	nt	-18%	nt	nt	9%	-24%
COc1ccc(S(=O)(=O)N2CCOCC2)cc1NC(=O)CN1C(=O)NC2(CCCCC2C)C1=O (stereo unspecified)	18%	0%	4	-24%	4%	-13%
COc1ccc(Cl)cc1NC(=O)Cn1ncc2c3ccccc3n(Cc3ccccc3)c2c1=O	24%[46.1 µM]	-11%	-68*	11%[46.1 µM]	5%	-9%
COc1cccc(CNC(=O)c2nnc(Cc3ccc(Cl)cc3)o2)c1	11%[46.1 µM]	-16%	-1	-8%[46.1 µM]	6%	-16%
CC(C)(O)/C=C/C(=O)C(C)(O)C1C(O)CC2(C)C3CC=C4C(C=C(O)C(=O)C4(C)C)C3(C)C(=O)CC12C (stereo unspecified)	0.11µM*	28µM*	-97*	0.32µM*	-5%	7.9µM*
C[C@@H](NCCCn1cnc2c(OCc3ccccc3)ncnc21)c1cccc2ccccc12	nt	?	-31	nt	-26%	?
Cc1cccc2cc(CN(CC3CCCO3)C(=O)C3CC3)c(N(C)C)nc12 (stereo unspecified)	nt	2%	nt	nt	-2%	-11%
COc1ccc(N(C(=O)c2cc3ccccc3oc2=O)C2C=CS(=O)(=O)C2)c(OC)c1 (stereo unspecified)	?	-13%	-61*	-14%	-7%	-3%
CCOC(=O)N1CCC(N2Cc3cccc(C(=O)Nc4ccc(F)cc4)c3C2=O)CC1	-2%	nt	-102*	-2%	-15%	nt
CC(C)(C)c1ccc(O)c(N=Cc2c(O)ccc3ccccc23)c1	?	-26%	-92*	?	-24%	?
Cc1ccc(N(C)S(=O)(=O)c2ccc(-c3cnc(C4CC4)o3)cc2)cc1	nt	-22%	?	1.4µM*	-9%	?
COc1ccc(Br)cc1CN1CCN(Cc2c[nH]c3ccccc23)CC1	?	?	-100*	?	-27%	?
CC(=O)c1cccc([N+](=O)[O-])c1	nt	-14%	-26	nt	-11%	-17%
CCOC(=O)C1(CCCc2ccccc2)CCN(C(=O)c2cncs2)CC1	-25%[46.1 µM]	-17%	49	?	-27%	-11%
O=C(O)c1cc(-c2cccs2)nn1-c1cccc(Cl)c1	8%	-3%	-3	25%	-17%	i
COc1ccc(C)cc1NC(=O)c1ccccc1NS(=O)(=O)c1ccc(Cl)s1	nt	nt	-61*	nt	-25%	nt
Cc1ccc(-c2ccc(C(=O)NCc3ccc(Cl)cc3)o2)c2ccccc12	5%	-19%	-10	21µM*	-25%	?
COc1ccccc1N1CCN(Cc2cc(=O)oc3cc(C)ccc23)CC1	nt	-10%	1	?	?	10%
COc1ccc(-c2cc3nc4n(c(=O)c3s2)CCC4)cc1	1.6µM*	nt	-23	?	0%	nt
O=C(N/N=C/c1ccc(O)cc1)c1ccc(NC(=O)c2ccccc2Br)cc1	?	?	-7	2.5µM*	-17%	?
O=C(CN1CCN(c2ccccn2)CC1)N1c2ccccc2CCc2ccccc21	-23%	nt	-19	-15%	-26%	nt
CCc1ccc(-c2cc(C(=O)N3N=C(C(F)F)CC3(O)C(F)F)c3ccccc3n2)cc1 (stereo unspecified)	?	nt	-87*	-7%	6%	nt
Cc1c(C(=O)N2CCN(c3ccc([N+](=O)[O-])cc3)CC2)sc2ncn(CC(=O)N3CCOCC3)c(=O)c12	?	-9%	-80*	0%[46.1 µM]	-16%	-22%
COc1ccc(S(=O)(=O)c2c(C(=O)c3ccc(C)c(C)c3)cnc3ccc(C)cc23)cc1	?	-10%	?	nt	-9%	-26%
C[C@]12CC[C@@H](O)C[C@@H]1CC[C@@H]1[C@@H]2CC[C@]2(C)C(=O)[C@H](O)C[C@@H]12	nt	-9%	nt	nt	-21%	-9%
SMILES	MARV entry inh	VACV Venus inh	HCMV antiviral	LASV entry inh	FMDV antiviral	Vaccinia mCherry
Cc1ccc2[nH]cc(C(=O)CN3CCN(C)CC3)c2c1	?	nt	17	13%	13%	nt
COc1ccc(/C=N/NC(=O)CN(c2ccc(OC)cc2)S(=O)(=O)c2ccccc2)cc1	nt	nt	-16	nt	2%	nt
O=C(Oc1c(CN2CCOCC2)cc(Cl)c2cccnc12)c1cccs1	10µM*	?	-98*	?	-17%	?
c1ccc(-c2cn(-c3ccccc3)c3[n+]2CCS3)cc1	?	-15%	?	?	?	i
O=C(CC1N=C2c3ccccc3N=C(SCC(=O)Nc3ccc(F)cc3)N2C1=O)NCc1cccs1 (stereo unspecified)	nt	-6%	16	26%[46.1 µM]	-21%	-19%
O=C(/C=C/c1cccs1)NC(=S)NNC(=O)c1ccccc1O	?	-8%	-94*	?	-14%	?
Cc1cc(OCc2nc(N)nc(N)c2-c2ccc(Cl)c(Cl)c2)ccc1[N+](=O)[O-]	?	1µM*	-100*	1µM*	25µM*	0.89µM*
Cc1ccc(CCC(=O)Nc2cc(Cl)ccc2Cl)o1	6%[46.1 µM]	-7%	-97*	21%[46.1 µM]	4%	1%
O=C(CSc1nnc(-c2ccc(OC(F)F)cc2)o1)N1CCOCC1	2%	?	54	28%	nt	16µM*
COc1ccc(CCNc2oc(Cc3ccccc3)nc2C#N)cc1OC	?	-33%	-14	-15%	14µM*	-12%
Cc1ccc(C)c(Cn2nnc3c(=O)[nH]c(C4CCN(C(=O)c5cccs5)CC4)nc32)c1	?	-21%	37	?	?	i
CC(C)c1c(C(=O)NCC(C)(C)N2CCOCC2)cnn1-c1nccc(-c2cccs2)n1	nt	-14%	nt	nt	-1%	-26%
COc1cc2cc(C(=O)Nc3ccc4c(c3)OCCO4)[nH]c2cc1OC	nt	nt	-68*	nt	?	nt
CCOc1ccc(-c2nc(-c3cccnc3)no2)cc1	5.6µM*	-6%	110	10µM*	-12%	-13%
COc1ccccc1Nc1nc(-c2ccccc2)nc2ccccc12	nt	nt	?	nt	-8%	nt
O=C(Nc1cccc(-c2nc3ccccc3o2)c1)C(F)(F)F	nt	-19%	-103*	9%[46.1 µM]	32µM*	?
CN1CCN(CCCNC(=O)c2ccc(CSCc3cccc(Cl)c3)o2)CC1	?	-26%	-21	11µM*	7%	nt
COc1ccc(Cl)cc1-c1cc(C(=O)Nc2ccc(C)c(NS(C)(=O)=O)c2)[nH]n1	nt	-29%	?	nt	32µM*	-28%
Cc1ccc(N(C(=O)c2snc(C(N)=O)c2N)C(C(=O)NCCC(C)C)c2ccco2)cc1 (stereo unspecified)	nt	nt	-63*	nt	-21%	nt
CN(C(=O)C(C)(C)C)C1c2c(ccc3ccccc23)OCC1CO (stereo unspecified)	-41%	-6%	55	?	?	-13%
